# Reference: PubChem BioAssay AID493073 (Broad Institute, 2011)
# Out of some 1,200 compounds screened, about 810 (68%) were called active. How the calls were made is not given here. The set was probably picked from earlier hits. Not all results are given here. Entries with a potency or affinity are not part of this list.
# Test: TRPM1 promoter luciferase signal decrease, dose response, MITF inhibitor project, cell-based, SK-MEL-5, cherry-picked, set 3 (AID 493073)
# Conditions: SK-MEL-5 TRPM1 promoter luciferase, 24 h; series mostly up to 35 µM; activity change, negative = inhibition: at the top concentration
row,Compound,"activity change, negative = inhibition"
1,COCCNC(=O)c1cc2sc3ccccc3c2s1,87.8% (inactive)
2,FC(F)(F)Oc1ccc(-c2cn3cccnc3n2)cc1,19.7% (inactive)
3,O=C(CNC(=O)c1ccc(Br)cc1)c1ccccc1,60.2% (inactive)
4,Clc1ccccc1CSc1nnc(-c2ccncc2)o1,109% (inactive)
5,Cc1ccc2nc(NC(=O)c3ccc(Br)o3)sc2c1,-8.24% (inactive)
6,Cc1ccc(C(=O)Nc2nc3ccc(Cl)cc3s2)o1,-10.5% (inactive)
7,O=C(Nc1nc2ccccc2s1)Nc1ccc(F)cc1F,-30.3% (inactive)
8,COC(=O)c1ccc(COc2ccc(C)cc2[N+](=O)[O-])o1,95.3% (inactive)
9,Cc1cc(NC(=O)c2ccc(Cl)cc2Cl)no1,48.5% (inactive)
10,COc1ccc2oc3ccc(OC)cc3c(=O)c2c1,65.4% (inactive)
11,O=C(Nc1cccnc1Cl)c1cc(-c2ccco2)on1,89.7% (inactive)
12,CC1CCN(c2ccc(NC(=O)c3cccnc3)cc2)CC1,39.5% (inactive)
13,NNC(=O)Cn1c(SCc2ccccc2)nc2ccccc21,14.7% (inactive)
14,COC(=O)c1ccc(COc2ccc3c(c2)CCC3)o1,-9.54% (inactive)
15,O=C(Nc1nc2ccsc2c(=O)s1)C1CCC1,104% (inactive)
16,O=C(O)C1CCN(C(=O)OCc2ccccc2)CC1,75.1% (inactive)
17,Fc1ccccc1-c1nc(-c2ccncc2)no1,-18.5% (inactive)
18,CCOc1ccccc1-c1nc(-c2ccc(C)nc2OC)no1,35.6% (inactive)
19,Clc1ccc(-c2nc(-c3ccncc3)no2)c(Cl)c1,16.9% (inactive)
20,Cc1ccc(-c2nc(-c3ccncc3)no2)cc1C,-14.7% (inactive)
21,Cc1ccc(SCCC(=O)N2CCC(C)CC2)cc1,90.4% (inactive)
22,O=C(Nc1ccc(Cl)cc1)C1C2CCCCC21 (stereo not drawn),115% (inactive)
23,N/C(=N\OC(=O)c1ccncc1)c1cccc([N+](=O)[O-])c1,77% (inactive)
24,N/C(=N\OC(=O)c1ccccc1Cl)c1cccc([N+](=O)[O-])c1,35.6% (inactive)
25,CCn1c(=O)c(C(=O)NCc2ccccc2Cl)c(O)c2ccccc21,29.9% (inactive)
26,Cc1ccc(SCc2cn3cc(Cl)ccc3n2)cc1,86.4% (inactive)

row,Compound,"activity change, negative = inhibition"
1,N/C(=N\OC(=O)c1cccc(F)c1)c1cccc([N+](=O)[O-])c1,62% (inactive)
2,Cc1ccccc1OCc1nc2c3cnn(C)c3ncn2n1,25.3% (inactive)
3,CC(C)(C)c1ccc(OCCn2ccccc2=O)cc1,92.5% (inactive)
4,Cc1ccc(OCCNCc2ccccc2)c(C)c1,47.9% (inactive)
5,COc1ccc(NC(=O)c2cc(-c3ccccc3Cl)on2)cc1,68.1% (inactive)
6,O=C1c2ccccc2C(=O)N1CCOc1ccccc1,44% (inactive)
7,CC(C)c1nnc(NC(=O)CCC2CCCCC2)s1,127% (inactive)
8,CC(C)(C)C1CCC(OC(=O)CN2CCCCC2)CC1 (stereo not drawn),111% (inactive)
9,COc1ccc(C2C(C#N)=C(N)Oc3c2oc(CO)cc3=O)cc1 (stereo not drawn),-9.49% (inactive)
10,CC(=O)c1ccc(N/C=C/C(=O)c2ccc(Br)cc2)cc1,93.8% (inactive)
11,O=C(Nc1ccc2ncccc2c1)c1ccccc1Br,79.9% (inactive)
12,Oc1ccccc1/C=N/Nc1cccc2cccnc12,-55.2% (inactive)
13,Cc1ccc2nc(Cc3ccc(N)cc3)oc2c1,112% (inactive)
14,CCOc1ccccc1NC(=O)C1C2CCC(O2)C1C(=O)O (stereo not drawn),4.79% (inactive)
15,COc1ccc(-c2cc(-c3ccc(OC)c(OC)c3)n[nH]2)c(O)c1,12.6% (inactive)
16,COc1ccc(C(=O)NCC(=O)c2ccccc2)cc1,35.4% (inactive)
17,COc1ccc(C(=O)NCCSc2ccccc2C)cc1,17.6% (inactive)
18,COc1cccc(CNc2nc3ccccc3n2C)c1O,29% (inactive)
19,Cc1cc(C(F)(F)F)c2c(N)c(C(=O)Nc3cc(C)on3)sc2n1,84.5% (inactive)
20,Cc1cc(C)c2c(N)c(C(=O)N/N=C/c3ccccc3)sc2n1,0.611% (inactive)
21,CCc1cc(C=NC2CCCCC2)c(O)s1,90% (inactive)
22,Cc1ccccc1NCc1nc2ccccc2n1C,-42.1% (inactive)
23,O=C(NCc1ccco1)c1ccc(COCC(F)(F)F)cc1,31% (inactive)
24,CN(C)c1ccc(/C=C/c2cccc[n+]2[O-])cc1,93.6% (inactive)
25,Cc1ccc(O)c(NC(=O)c2ccc3c(c2)C(=O)N(CC(C)C)C3=O)c1,71.8% (inactive)
26,Clc1nccnc1N/N=C/c1ccc(Br)cc1,85.4% (inactive)

row,Compound,"activity change, negative = inhibition"
1,COc1cccc(/C=N/NC(=O)c2cccs2)c1,120% (inactive)
2,N/C(=N\OC(=O)Cc1cccs1)c1ccccc1,98.9% (inactive)
3,O=C(NC1CCCCC1)c1cc2cc(Br)ccc2o1,111% (inactive)
4,COc1cccc(-c2ccc3c(N)c(C(=O)NC4CC4)sc3n2)c1,116% (inactive)
5,O=C(NC1CCCCCC1)c1cc2ccccc2oc1=O,97.4% (inactive)
6,N#C/C(C(=O)c1ccccc1)=C1/CCCCCN1,62.4% (inactive)
7,CCOc1ccc(N=C(C)C2=C(O)c3ccccc3C2=O)cc1,39.1% (inactive)
8,Cn1c(COc2ccccc2Br)nc2ccccc21,48.2% (inactive)
9,NC(=O)c1c(NC(=O)c2cccnc2)sc2c1CCCCC2,64% (inactive)
10,Cc1ccc(COc2ccc(C)nc2[N+](=O)[O-])cc1,70.4% (inactive)
11,CCOc1cc(/C=N/N=C(N)N)ccc1OCc1ccc(Cl)cc1,-103% (inactive)
12,O=C(Nc1ccc(Cl)cc1)N1CC=CCC1,44.2% (inactive)
13,CC(C)(CO)NC(=O)c1ccc2nc(Cc3cccc(Cl)c3)oc2c1,51.1% (inactive)
14,Cc1ccc(C(=O)c2coc3ccc(O)c(Cl)c23)cc1,-86.9% (inactive)
15,OCc1ccc(N=Nc2ccccc2)cc1,64.1% (inactive)
16,Cc1ccc(OCCCCN2CCCCC2)c(Br)c1,53.3% (inactive)
17,O=C(Cc1cccs1)NCc1ccc(Cl)cc1Cl,104% (inactive)
18,O=C(CCC(=O)c1ccc[nH]1)c1ccc(Cl)cc1,-43.8% (inactive)
19,COc1nc(NC2CCCCC2)nc(NC(C)(C)C)n1,92.4% (inactive)
20,C#Cc1cccc(NC(=O)CSc2nnc(-c3ccc(C(F)(F)F)cn3)o2)c1,90.1% (inactive)
21,Cn1c(COc2ccccc2)nc2ccccc21,110% (inactive)
22,COc1ccc(NCc2nc3ccccc3n2C)cc1,31.7% (inactive)
23,COc1cc(CN2CCC(C(=O)NCCC(C)C)CC2)ccc1OCc1ccccc1,-14.8% (inactive)
24,COc1ccc(C(=O)Nc2ccc3c(c2)OCCO3)cc1Br,108% (inactive)
25,COc1cccc(/C=C/C(=O)c2ccc3c(c2)OCCO3)c1OC,7.31% (inactive)
26,COc1ccc(N(CC(=O)NCC2CCCO2)S(=O)(=O)c2ccccc2)cc1OC (stereo not drawn),4.58% (inactive)

row,Compound,"activity change, negative = inhibition"
1,CC(=O)Nc1cccc(-c2nnc(-c3ccccc3)o2)c1,90.7% (inactive)
2,O=C(CN1CCCCC1)Nc1scc2c1c(=O)oc1ccccc12,102% (inactive)
3,CCN(CC)CCNC(=O)C1CCN(S(=O)(=O)c2c(C)noc2/C=C/c2ccccc2F)CC1,-98.8% (inactive)
4,Cc1cc(/C(N)=N/OC(=O)Nc2ccc(Cl)cc2)no1,82.3% (inactive)
5,Cc1cccc(NC(=O)c2cnn(-c3ccccc3)c2C)c1C,78.3% (inactive)
6,Cc1ccsc1C(=O)OCC(=O)Nc1sccc1C(N)=O,34% (inactive)
7,CCCCC(=O)N/C(N)=N/c1nc2ccccc2o1,51.4% (inactive)
8,Cc1cccc(-c2nc(C#N)c(NCc3ccco3)o2)c1,68.3% (inactive)
9,O=C(NCC1CCCO1)c1cc(-c2ccc(Cl)cc2Cl)on1 (stereo not drawn),55.5% (inactive)
10,Cc1ccc(-c2nc(C#N)c(NCc3ccco3)o2)cc1,72.4% (inactive)
11,O=C(Nc1ccc2nn(-c3ccccc3)nc2c1)c1ccco1,20.6% (inactive)
12,CNc1oc(/C=C/c2cccc(OC)c2)nc1C#N,-46.1% (inactive)
13,CC(C)C(=O)Nc1cccc(NC(=O)c2cc3ccccc3o2)c1,107% (inactive)
14,Cc1cc(Cl)ccc1NC(=O)c1ccc2c(c1)OCO2,-25.9% (inactive)
15,N=c1n(CC(=O)c2ccc([N+](=O)[O-])cc2)c2ccccc2n1Cc1ccc(Cl)cc1,-108% (inactive)
16,O=C1CN(c2ccccc2)C(=S)N1C(=O)c1ccc(Br)cc1,102% (inactive)
17,Cc1c(C=O)c2cc(OCc3ccccc3)ccc2n1C,98.6% (inactive)
18,CC1CCCC(C)N1CCCNC(=O)c1cc2c(s1)-c1ccccc1OC2 (stereo not drawn),-96.5% (inactive)
19,COc1ccccc1/C=C/C=N/NC(=O)c1cccs1,75.3% (inactive)
20,Cc1ccc(SCCSc2ncccn2)cc1,31.1% (inactive)
21,Nc1c(-c2ccccc2)cnc2c(-c3ccccc3)cnn12,10.9% (inactive)
22,CC(C)(C)c1cc(NCCCn2ccnc2)n2ncc(-c3ccccc3)c2n1,70.1% (inactive)
23,c1cc(CSc2nnc(-c3ccc4c(c3)OCO4)o2)ccn1,112% (inactive)
24,O=C(Nc1nc2ccccc2s1)c1ccccc1[N+](=O)[O-],95.9% (inactive)
25,Cc1ccc(NC(=O)Nc2ccccc2)nc1,69.9% (inactive)
26,COc1cc(SC)ccc1C(=O)NCCOc1ccccc1Cl,100% (inactive)

row,Compound,"activity change, negative = inhibition"
1,Cc1cnn(C(=S)NCCc2ccccc2)c1,81.1% (inactive)
2,CN(C)CCCN(C(=O)CCc1ccccc1)c1nc2ccc(Br)cc2s1,-107% (inactive)
3,COc1ccc(C)c2sc(N(CCN(C)C)C(=O)/C=C/c3cccs3)nc12,-76.1% (inactive)
4,O=C(CSC(=S)N1CCCCC1)c1c(F)cccc1F,55.9% (inactive)
5,COC(=O)c1c(C)[nH]c(/C=N/Nc2ccccc2)c1C,80.3% (inactive)
6,COc1ccc(CNC(=O)CN2C(=O)C3C4C=CC(C4)C3C2=O)cc1 (stereo not drawn),69.2% (inactive)
7,COc1cc(CN2CCC(C(N)=O)CC2)ccc1OCc1ccccc1,86.9% (inactive)
8,O=C(Nc1cc2c(cc1Cl)OCCO2)c1ccco1,17.4% (inactive)
9,CCOC(=O)c1sc(-c2ccccc2)cc1N,80.3% (inactive)
10,Cc1nn2c(N)c(-c3ccccc3)cnc2c1-c1ccccc1,90.7% (inactive)
11,CC(=O)Nc1cccc2c1Cc1ccccc1-2,28.8% (inactive)
12,CN(C)CCNC(=O)COc1ccc(C23CC4CC(CC(C4)C2)C3)cc1,-98.3% (inactive)
13,Cc1ccc(-n2ncc3c(SCC(N)=O)ncnc32)cc1C,39.7% (inactive)
14,Cn1c(/C=C/c2ccc(Cl)cc2)nc2ccccc2c1=O,-16.8% (inactive)
15,Fc1cccc(Cl)c1CSc1nnc(-c2ccncc2)o1,65.5% (inactive)
16,Cc1ccc(OCC(=O)Nc2ccccc2F)cc1,41.8% (inactive)
17,CSc1nc(N)n2nc(-c3ccc(Cl)cc3)cc2n1,17.8% (inactive)
18,COc1ccc(NC(=O)Nc2ccc(F)c(F)c2)c(OC)c1,38.9% (inactive)
19,O=[N+]([O-])c1ccccc1OCCOc1ccccc1[N+](=O)[O-],86.7% (inactive)
20,O=C(CCCc1ccccc1)N1CCN(C2CCCCC2)CC1,103% (inactive)
21,O=C(c1cc2ccccc2oc1=O)N(Cc1ccccc1)C1CCS(=O)(=O)C1 (stereo not drawn),45.9% (inactive)
22,N=C1C(c2nc3ccccc3[nH]2)=C(O)CN1C1CCCCC1,98% (inactive)
23,c1ccc(OCc2nc3ccccc3[nH]2)cc1,69.9% (inactive)
24,Cc1c(C(=O)N(CCO)Cc2ccccc2)oc2c(F)cccc12,95.6% (inactive)
